Source: PubChem BioAssay (National Center for Advancing Translational Sciences (NCATS))
In the library only some 21% were active in any assay of this set; here they are far more common.
Shiga inhibitor: blocks Shiga toxin action in Vero cells; Vero cells, Shiga toxin protein synthesis inhibition reporter; inhibition, % at 38.7 µM; 290,000 tested, 9.2% active; in the data active means inhibition mostly above about 28%, no sharp cut-off; inactive means mostly below about 43%; further: 0% is about no effect
FBPA Giardia inh: blocks Giardia fructose-bisphosphate aldolase activity; A8B2U2; purified Giardia FBPA; Potency, µM (series often up to 59.6 µM), inactives show at the top dose activity, negative = inhibition, usual class: inhibitors; 290,000 tested, 0.71% active; AID 2451; further: potency means the concentration at half of the fitted maximal effect; on the % scale 0 is the no-effect control and ±100 the full control effect; nearly all actives have a fitted effect of over 55% in size
Target sequence (A8B2U2 whole entry, looked up): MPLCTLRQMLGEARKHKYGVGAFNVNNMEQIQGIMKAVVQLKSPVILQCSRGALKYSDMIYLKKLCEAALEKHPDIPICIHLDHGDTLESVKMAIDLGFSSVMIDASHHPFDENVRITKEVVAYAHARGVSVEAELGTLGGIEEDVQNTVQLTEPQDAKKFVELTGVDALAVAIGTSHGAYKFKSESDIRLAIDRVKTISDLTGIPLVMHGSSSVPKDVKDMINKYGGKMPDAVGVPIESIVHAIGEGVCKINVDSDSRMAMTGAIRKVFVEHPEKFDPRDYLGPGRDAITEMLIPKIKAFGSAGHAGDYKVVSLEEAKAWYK
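Giardia FBPA (40 nM reagent) was preincubated 10 min at RT with compound (up to 57.5 uM final), then substrate plus GAPDH/TPI/NAD/arsenate coupling system with diaphorase/resazurin was added; resorufin fluorescence (525/598 nm) was read after 20 min.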
Pf growth 96h: P. falciparum growth inhibition at 96 hours. Potency, µM (highest dose often 28.7 µM), without a hit: top-dose activity change, negative = inhibition, actives largely listed as inhibitors. 320,000 tested, 6.9% active. P. falciparum luciferase reporter growth, 96 h; further: potency means the concentration at half of the fitted maximal effect; on the % scale 0 is the no-effect control and ±100 the full control effect
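Compounds incubated with erythrocytes infected by luciferase-expressing P. falciparum (2% hematocrit, 0.05% parasitemia final) for 96 hours, 37 C in 5% CO2. Growth inhibition scored as decreased luciferase luminescence.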
Pf growth 48h: inhibits P. falciparum growth in the first generation, 48 h; P. falciparum luciferase growth in erythrocytes, 48 h; Potency, µM (series often up to 28.7 µM), without a hit: at the highest dose activity change, negative = inhibition, usual class: inhibitors; 310,000 tested, 5.9% active; AID 504832; further: potency means the concentration at half of the fitted maximal effect; on the % scale 0 is the no-effect control and ±100 the full control effect
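Erythrocytes infected with P. falciparum carrying an integrated firefly luciferase reporter (2% hematocrit, 0.1% parasitemia final) were exposed to compounds in RPMI 1640 with 0.5% Albumax at 37 C, 5% CO2. Growth inhibition was scored as reduced luminescence.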
NS1 inh: inhibitors of influenza NS1 protein function. AID 2326. Potency, µM (highest dose often 46.1 µM), inactives show at the highest dose activity, positive = more growth. 270,000 tested, 0.4% active; calls by dose curve; further: potency means the concentration at half of the fitted maximal effect; actives are rising curves; nearly all actives have a fitted effect of over 50% in size
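Compounds were scored for reversing the slow growth caused by influenza A NS1 in S. cerevisiae, measured by optical density at 600 nm. Assay medium contained 2% galactose at pH 6.0; NS1-free yeast of the same strain were the positive control.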
Cycloheximide cs: counter-screen for Shiga toxin inhibitors: cycloheximide protein synthesis inhibition; cell reporter, cycloheximide protein synthesis inhibition counterscreen; max response, %; 300,000 tested, 12% active; AID 2314; in the data active means max response mostly above about 13%, no sharp cut-off; inactive means mostly below about 14%; further: read at 38.3 µM for the half of the compounds with a filed dose; 0% is about no effect
The depositor's hits bear a star; ? = inconclusive; / = not tested or not shown; + = active, no number. Unless noted, the call rests on the fitted dose curve; in most records, active means well fitted curve in the direction sought with a large enough effect; inconclusive means small, poorly fitted or top-dose-only effect, or another doubt; inactive means no such curve, though single readings can be large; an effect the other way counts as inactive or inconclusive.

SMILES | Shiga inhibitor | FBPA Giardia inh | Pf growth 96h | Pf growth 48h | NS1 inh | Cycloheximide cs
Cc1csc(C(C#N)C(=O)c2cc3ccccc3o2)n1 (centres undefined) | 55.1* | -18.8% | 20.4% | 100.0% | -62.8% | 25.2*
Cc1ccc(NC(=S)NCCc2c[nH]c3ccccc23)cc1 | 17.6 | -4.2% | 17.0% | 36.1% | -38.5% | 14.9*
COc1ccc(-n2c(SCC(=O)N3CCc4ccccc43)nnc2-c2c[nH]c3ccccc23)cc1 | -11.2 | -3.4% | -16.1% | -24.9% | 0.3% | -1.7
COCc1cc(C)nc2sc(C(=O)Nc3ccccc3OC)c(N)c12 | 29.3 | 3.7% | ? | -26.0% | 1.8% | 9.2
Cc1ccc(C)c(S(=O)(=O)NCCC(=O)N2CCCC(C(N)=O)C2)c1 (centres undefined) | / | / | 12.6% | -5.6% | / | /
Cc1cc(S(=O)(=O)N2CCCCC2)ccc1OCC(=O)N1CCOCC1 | -3.4 | 8.8% | 78.8% | -0.5% | 2.9% | -1.2
CCOC(=O)c1cc(NC(=O)c2ccoc2C)cc(C(=O)OCC)c1 | 19.0 | -8.7% | 14.3% | ? | -31.0% | 16.7*
O=C1C2CCCN2C(c2cccc(Cl)c2)N1c1ccccn1 (centres undefined) | -21.4 | 3.1% | 1.9% | -1.2% | ? | -2.3
C=CCc1ccc(OCc2ccc(C(=O)OC)o2)c(OC)c1 | 86.9* | -10.3% | 53.7% | / | -10.3% | 62.6*
COc1ccc(N(C(C)=O)c2nc(C)cc(C)c2C#N)c(OC)c1 | 13.7 | 3.9% | 3.5% | -9.3% | -2.3% | -3.2
CC[n+]1c(C)cc(C)n1-c1ccccc1 | -8.8 | 1.7% | 8.28µM* | ? | / | -5.5
CCC(=O)c1ccc(OCc2ccc(C(=O)OC)o2)c(OC)c1 | 52.2 | 1.6% | -0.3% | -38.2% | -6.3% | 28.2*
O=S1(=O)C2CC3CCC2(CN1Cc1ccccc1)O3 (centres undefined) | 15.3 | 7.8% | / | / | / | 6.7
COc1ccc(Br)cc1/C=C/c1ccc2cccc(O)c2n1 | 44.4 | 18.8% | ? | 2.08µM* | 4.3% | 23.6
COC(=O)c1ccc(COc2ccccc2/C=N/NS(=O)(=O)c2ccc(C)cc2)cc1 | -9.9 | -1.5% | ? | 3.0% | 1.8% | -1.8
Cc1cc(C)n(-c2nc3ccccc3nc2N2CCN(C(=O)c3ccc(F)cc3)CC2)n1 | -9.9 | 3.0% | / | ? | -26.0% | -5.1
COc1ccc(/C=C/c2ccc3cccc(O)c3n2)cc1Br | 115.3* | 10.7% | 0.1% | ? | 3.3% | 47.7*
CCC(=O)CC | 5.3 | 14.1µM* | / | / | / | -7.5
COC(=O)c1cc(S(=O)(=O)N2CCN(C(=O)c3ccco3)CC2)cn1C | -4.2 | / | 3.2% | 7.7% | 2.3% | 1.4
CCOc1ccc(C(C(=O)NCC2CCCO2)N(CCc2cccc(C)c2)C(=O)c2snc(C(N)=O)c2N)cc1 (centres undefined) | 24.8 | 1.8% | -0.8% | 9.28µM* | 13.7% | -0.7
NC(=O)[C@@H]1CCCN1Cc1ccc2c(c1)OCO2 | / | / | / | / | -6.9% | /
CC(C)C[C@H]1C(=O)N2CCCC2[C@]2(O)O[C@](NC(=O)[C@@H]3C=C4c5cccc6[nH]cc(c56)CC4N(C)C3)(C(C)C)C(=O)N12 (some centres undefined) | -9.2 | ? | 2.33µM* | 2.62µM* | 29.7% | -1.0
COc1cccc(S(=O)(=O)Nc2ccc3c(c2)OCCO3)c1 | 51.7* | 4.5% | 67.4% | 48.2% | 11.9% | 36.7*
Cc1ccc(NC(=O)C(c2ccc(Cl)cc2)N2CCCCC2)cc1 (centres undefined) | -6.7 | 4.9% | ? | ? | 1.1% | -1.4
COc1ccc(C(CNC(=O)c2ccc(OCc3c(C)noc3C)cc2)N2CCCC2)cc1 (centres undefined) | / | / | 3.7µM* | 4.65µM* | / | /
CCN(CC)C(=O)c1ccc(NC(=O)c2cccc(F)c2)cc1 | 72.1 | 2.5% | 94.9% | / | -12.4% | 35.4*
CCOC(=O)c1cnn2c(C(F)(F)F)cc(-c3ccco3)nc12 | -7.2 | 2.0% | 1.6% | 1.8% | -1.8% | -6.8
CCOc1ccc(C2C(C#N)=C(N)Oc3c2c(=O)oc2ccccc32)cc1 (centres undefined) | -17.1 | 4.3% | ? | -8.8% | 8.9% | 6.7
Cc1ccc(/C=C2\SC(=S)N(CCCC(=O)Nc3ccccn3)C2=O)cc1 | -27.0 | -0.1% | 10.4µM* | ? | -5.7% | -4.6
